3CLpro inhibitor: SARS-CoV 3CLpro protease inhibition; P0C6X7; recombinant SARS-CoV 3CLpro, quenched FRET peptide cleavage; inhibition, % at 6 µM; 0.14% of 290,000 active; in the data active = inhibition above about 12%
PriA SSB inh: inhibitors of Klebsiella pneumoniae PriA binding to SSB C-terminal tail | 0.6% of 430,000 active | AlphaScreen SSBct-PriA binding, biotinylated peptide | inhibition, % at 33 µM; in the data active = inhibition mostly above about 37%, no sharp cut-off; inactive = mostly below about 20%;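 note: plate controls were negative control peptide for no effect and reference peptide for full effect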
VHR inh abs: blocks human VHR1 dual specificity phosphatase | P51452 | inhibition, % at 13.3 µM | recombinant VHR phosphatase, pNPP absorbance | 0.52% of 290,000 active; in the data active = inhibition above about 50%
TcdB GH inh: TcdB glycohydrolase inhibition; AID 652162; 0.24% of 350,000 active; P18177; inhibition, % at 9.99 µM; TcdB glycohydrolase enzymatic assay, plate reader; in the data active = inhibition above about 10%
Target sequence (P18177 whole entry, looked up): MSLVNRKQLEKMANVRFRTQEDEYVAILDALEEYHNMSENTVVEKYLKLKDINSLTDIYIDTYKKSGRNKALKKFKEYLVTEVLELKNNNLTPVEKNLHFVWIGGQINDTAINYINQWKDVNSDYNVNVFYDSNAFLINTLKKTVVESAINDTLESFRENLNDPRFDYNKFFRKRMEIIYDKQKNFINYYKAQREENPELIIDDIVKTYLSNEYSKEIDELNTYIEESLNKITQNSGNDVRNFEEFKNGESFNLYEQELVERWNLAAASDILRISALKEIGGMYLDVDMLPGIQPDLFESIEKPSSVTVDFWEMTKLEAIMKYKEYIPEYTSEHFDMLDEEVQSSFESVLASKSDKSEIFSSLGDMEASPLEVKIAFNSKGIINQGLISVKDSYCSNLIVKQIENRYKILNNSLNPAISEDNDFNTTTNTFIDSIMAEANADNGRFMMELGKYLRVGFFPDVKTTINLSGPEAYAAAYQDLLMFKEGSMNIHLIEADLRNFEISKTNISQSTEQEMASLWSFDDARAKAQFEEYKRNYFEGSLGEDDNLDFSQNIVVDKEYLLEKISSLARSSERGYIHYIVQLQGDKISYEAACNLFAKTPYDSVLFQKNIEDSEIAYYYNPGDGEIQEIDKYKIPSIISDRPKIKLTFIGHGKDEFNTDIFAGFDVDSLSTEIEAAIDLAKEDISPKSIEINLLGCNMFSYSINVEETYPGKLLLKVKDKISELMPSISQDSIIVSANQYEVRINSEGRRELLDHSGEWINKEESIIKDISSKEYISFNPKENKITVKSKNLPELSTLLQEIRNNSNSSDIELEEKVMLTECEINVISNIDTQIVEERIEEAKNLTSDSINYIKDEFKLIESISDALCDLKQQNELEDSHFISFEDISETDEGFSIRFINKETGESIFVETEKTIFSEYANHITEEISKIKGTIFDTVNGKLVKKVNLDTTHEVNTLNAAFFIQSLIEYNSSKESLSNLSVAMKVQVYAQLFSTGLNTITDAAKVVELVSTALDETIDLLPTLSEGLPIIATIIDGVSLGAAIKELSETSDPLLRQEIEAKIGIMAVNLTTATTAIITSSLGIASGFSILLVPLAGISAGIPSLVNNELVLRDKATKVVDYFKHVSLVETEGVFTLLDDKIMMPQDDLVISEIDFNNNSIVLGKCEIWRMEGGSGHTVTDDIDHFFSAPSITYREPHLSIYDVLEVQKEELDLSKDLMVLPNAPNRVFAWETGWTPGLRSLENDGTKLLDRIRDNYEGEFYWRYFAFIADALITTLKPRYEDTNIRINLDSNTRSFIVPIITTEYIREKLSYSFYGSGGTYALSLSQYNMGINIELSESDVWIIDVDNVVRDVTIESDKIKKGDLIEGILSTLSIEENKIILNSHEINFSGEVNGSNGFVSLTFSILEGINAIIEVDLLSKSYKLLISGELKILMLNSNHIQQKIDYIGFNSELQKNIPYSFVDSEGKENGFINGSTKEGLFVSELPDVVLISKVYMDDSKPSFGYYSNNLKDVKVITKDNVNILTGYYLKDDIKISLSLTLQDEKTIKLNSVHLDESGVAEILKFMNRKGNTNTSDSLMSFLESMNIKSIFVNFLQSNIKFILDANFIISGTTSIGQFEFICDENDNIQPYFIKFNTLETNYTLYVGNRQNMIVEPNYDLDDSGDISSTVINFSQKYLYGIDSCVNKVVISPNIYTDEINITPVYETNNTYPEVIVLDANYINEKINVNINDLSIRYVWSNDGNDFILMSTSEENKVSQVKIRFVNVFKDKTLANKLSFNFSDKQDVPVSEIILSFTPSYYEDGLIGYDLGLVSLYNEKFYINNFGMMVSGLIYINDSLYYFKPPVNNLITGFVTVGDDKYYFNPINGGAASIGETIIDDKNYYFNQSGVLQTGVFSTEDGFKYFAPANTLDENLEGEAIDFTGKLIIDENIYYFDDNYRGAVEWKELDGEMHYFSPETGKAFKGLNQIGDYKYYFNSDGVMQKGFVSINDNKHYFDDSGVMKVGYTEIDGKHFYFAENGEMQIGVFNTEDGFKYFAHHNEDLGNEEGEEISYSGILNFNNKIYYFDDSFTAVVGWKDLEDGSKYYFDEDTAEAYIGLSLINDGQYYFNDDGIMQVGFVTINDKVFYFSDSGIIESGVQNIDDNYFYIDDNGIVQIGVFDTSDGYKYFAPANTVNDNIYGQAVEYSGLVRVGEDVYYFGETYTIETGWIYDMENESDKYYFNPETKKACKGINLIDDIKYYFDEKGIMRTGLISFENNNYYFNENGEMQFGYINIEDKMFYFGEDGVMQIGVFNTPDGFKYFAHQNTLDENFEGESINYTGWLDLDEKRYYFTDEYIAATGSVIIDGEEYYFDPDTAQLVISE
CCHFV vOTU inh: blocks the CCHF virus ovarian tumor domain protease. inhibition, % at 11.5 µM. CCHFV vOTU protease, Pep-AMC fluorescence. AID 651958. 0.55% of 370,000 active; in the data active = inhibition above about 30%; note: 0% = vehicle wells with enzyme and 100% = no enzyme wells
BH1578 lux ind: induces V. cholerae light production without autoinducers; activation, % at 18.7 µM; V. cholerae BH1578 lux reporter, luminescence, 6 h; 0.16% of 350,000 active; AID 588436; in the data active = activation mostly above about 9.7%, no sharp cut-off
* hit, by the source's call; i = inactive; / = not tested or not shown; ! = not confirmed by another sample. Rows were chosen to be rich in hits. Some 1.3% of all compounds tested hit in one or more screens of this group.

SMILES	3CLpro inhibitor	PriA SSB inh	VHR inh abs	TcdB GH inh	CCHFV vOTU inh	BH1578 lux ind
C=CCCC(=O)N1CCCC(C(=O)c2cccc(OC)c2)C1 (stereo not drawn)	-7	-14	57*	0	-12	0
Cc1ccnc2c1ccc1cccnc12	/	103*	/	1	-9	-1
COc1ccc(N2CCC(CNC(=O)Nc3ccc(Cl)cc3)C2)cc1 (stereo not drawn)	-1	-7	52*	-15	-8	0
NC(=O)c1ccc(C(N)=NS(=O)(=O)c2cc(C(F)(F)F)cc(C(F)(F)F)c2)cc1	/	2	/	/	/	/
CC(C)N1CCc2c(sc(NC(=O)CCSc3ccc(F)cc3)c2C(N)=O)C1	/	6	/	/	/	/
CCOC(=O)c1cc([N+](=O)[O-])sc1N	0	-4	29	29*	-3	i
O=C1/C(=C/c2ccc([N+](=O)[O-])cc2)Oc2cc(O)ccc21	-2	11	57*	2	-3	-1
O=C1CCC(=O)N1c1ccc(S(=O)(=O)NCCC(O)C2CCOCC2)cc1 (stereo not drawn)	/	-15	/	/	/	/
O=C1c2cccnc2-c2ncccc21	-1	37*!	28	/	-1	i
COc1ccccc1N1CCN(Cc2ccc(O)c3ncccc23)CC1	-1	73*	23	/	-7	i
COc1ccc(Cl)cc1NC(=O)Nc1ccc2c(c1)CC(=O)N2C	/	-18	/	/	/	/
COCCNC(=O)Nc1cc(OC)cc2cccnc12	/	53*	/	/	/	/
COc1ccc(N2CCN(C(=O)c3cc(=O)c4ccccc4o3)CC2)nn1	/	-9	/	/	/	/
COc1ccc(OC)c(CCNC(=O)C(C)n2nc(C)c3c(C)n(-c4ccc(C)cc4)nc3c2=O)c1 (stereo not drawn)	-1	2	56*	1	8	0
CCOC(=O)C1CCN(Cc2ccccc2C(F)(F)F)CC1	6	-17	25	/	6	-12
Cc1cc(NS(=O)(=O)c2ccc(NC(=O)COc3ccccc3Cl)cc2)no1	-2	1	-16	/	2	i
NC(=O)c1ccc(NC(=O)Cc2cn(Cc3ccc(F)cc3)c3ccccc23)cc1	/	-44	/	/	/	/
CCN1CCCc2cc(CCNC(=O)Nc3ccc(OC)c(OC)c3)ccc21	/	70*	/	/	/	/
O=C(c1ccc(OC2CCN(CCc3ccccc3)CC2)cc1)N1CCC(CO)CC1	-3	0	51*	0	20	-1
COc1ccc(/C=C2\SC(=S)N(CCC(=O)Nc3ccc(C(=O)O)cc3)C2=O)cc1	1	-4	52*	3	3	i
O=S(=O)(c1ccc(Br)cc1)c1nc(-c2ccccc2)oc1NCc1ccco1	/	5	/	/	/	/
Cc1cc(-c2n[nH]c(=S)n2/N=C/c2ccc(Br)s2)n[nH]1	2	/	-2	/	7	-1
FC(F)(F)c1cc(CCN2CCNC[C@H]2Cc2cccc3ccccc23)cc(C(F)(F)F)c1	/	15	/	11*	18	i
CCOC(=O)c1cc([N+](=O)[O-])sc1NC(=O)/C=C/c1ccc2c(c1)OCO2	/	-1	/	/	/	/
COc1ccc(-c2cc3c(=O)n(CC(=O)Nc4cccc(Cl)c4)nc(C)n3n2)cc1	-2	44*	3	2	-2	i
SMILES	3CLpro inhibitor	PriA SSB inh	VHR inh abs	TcdB GH inh	CCHFV vOTU inh	BH1578 lux ind
O=C(CCc1ccccc1)NC(=S)Nc1ccccc1[N+](=O)[O-]	4	39*	14	-1	1	-3
Cc1cc(C(=O)N2CCC(c3nnc(C(C)C)o3)CC2)no1	/	-20	/	/	/	/
Cc1c(C2C(C#N)=C(N)N(c3ccccc3C#N)C3=C2C(=O)CCC3)cnn1C (stereo not drawn)	2	38*	2	/	-2	1
c1ccc(CNc2nc(-c3ccccn3)nc3ccccc23)cc1	-2	64*	/	1	-2	0
O=C(CSc1nc2[nH]ncc2c(=O)[nH]1)NC[C@H]1CCCO1	/	-28	/	/	/	/
O=C(NC1(C(F)(F)F)NC(=O)N(Cc2ccccc2)C1=O)c1cccnc1 (stereo not drawn)	6	15	12	/	-5	/
CSC(=S)N/N=C(/c1ccccc1)c1ccccn1	/	108*	/	/	/	/
O=C(Nc1ccc(Br)cc1)C1Cc2ccccc2CN1S(=O)(=O)c1cccs1 (stereo not drawn)	/	-3	/	/	/	/
O=C(c1ccc(-n2cccc2)cc1)N1CCS[C@H](c2ccccc2)CC1	/	35*	/	/	/	/
O=C1c2ccccc2C(=O)N1CSc1ccccc1	/	-17	/	/	/	/
Cc1cc(C)c2sc(N3CCN(C(=O)c4ccccc4Oc4ccccc4)CC3)nc2c1	/	1	/	/	/	/
Cc1ccc(Nc2nc(-c3ccccn3)cs2)cc1	/	109*	/	/	/	/
O=C1/C(=C/c2cccnc2)SC(=NCc2ccccc2)N1Cc1ccccc1	1	-8	-6	10*	12	-1
O=C(/C=C/c1cccs1)OCc1ccc2c(c1)OCO2	/	-146	/	/	/	/
CCCc1ccc(C2C3=C(CC(C)(C)CC3=O)NC3=C2C(=O)c2ccccc23)cc1 (stereo not drawn)	0	47*	18	-10	14	6
CC(C)[C@H](NC(=O)c1ccccc1F)C(=O)NC1CCCCC1	/	-4	/	0	2	0
C=C1CC[C@@]2(O)[C@H]3Cc4ccc(O)c5c4[C@@]2(CCN3CC2CC2)[C@H]1O5	-5	41*	1	/	/	i
Cc1cccc(CC(=O)NCCn2c(C)cc3ccccc32)c1	-1	38	2	2	7	i
O=c1[nH]c2cc(O)ccc2c2ccccc12	/	/	/	10*	9	i
S=C(NCCc1ccccc1)Nc1ncccn1	/	-14	/	11*	3	-1
N#CC1=C(N)N(c2ccccc2C#N)C2=C(C(=O)CCC2)C1c1ccsc1 (stereo not drawn)	-7	10	10	/	6	0
N#Cc1nc(COc2ccccc2)oc1N1CCCCCC1	1	109*!	-6	2	13	0
Cc1ccc(C)c(N(C(=O)c2csnn2)C(C(=O)NC2CCCCC2)c2ccccn2)c1 (stereo not drawn)	1	-2	50*	1	0	0
CC(=O)N1CCN(C(=S)c2ccc([N+](=O)[O-])cc2)CC1	1	4	-20	/	7	0
Cc1ccc(NC(=S)N2CCC(NC(=O)c3ccc(C)cc3)CC2)cc1	-2	-7	-26	1	3	-7
O=C(NN=Cc1c(O)n(CCc2ccc(F)cc2)c(=O)[nH]c1=O)c1ccccc1	/	-7	/	/	/	/
CCCC(=O)NC(c1cccs1)c1cc([N+](=O)[O-])c2cccnc2c1O (stereo not drawn)	-2	29	28	-1	22	0
